In the library only some 2.7% were active in any assay of this set; here they are far more common.
PAFAH1B2 FP inh: inhibitors of human PAFAH1B2. P68402. recombinant PAFAH1B2, FP-rhodamine activity probe, fluorescence polarization. inhibition, % at 3.39 µM. hit rate 1.2% among 340,000. AID 492953;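 active means inhibition above the mean of all tested compounds plus 3 SD, cut at about 24% in these data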
Target sequence (P68402 whole entry, looked up): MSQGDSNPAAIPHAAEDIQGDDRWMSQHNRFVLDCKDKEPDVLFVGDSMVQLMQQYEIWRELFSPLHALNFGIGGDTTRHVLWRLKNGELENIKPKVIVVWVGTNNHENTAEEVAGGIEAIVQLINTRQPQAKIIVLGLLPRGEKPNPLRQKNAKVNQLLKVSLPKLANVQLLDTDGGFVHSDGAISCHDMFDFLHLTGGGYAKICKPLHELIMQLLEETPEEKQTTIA
TCR-CD3 inh: blocks the human TCR-CD3 interaction | TAMRA-labeled TCR probe fluorescence, biochemical | inhibition, % at 9.4 µM | hit rate 0.37% among 360,000;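 further: recombinant mutant TCR 2C K166C tagged with TAMRA read by polarization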
pPAFAH FP inh: pPAFAH (human) enzyme inhibition | Q13093 | recombinant pPAFAH, FP-rhodamine probe fluorescence polarization | inhibition, % at 3.39 µM | hit rate 1.5% among 330,000;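 active means inhibition above the mean inhibition across the screen plus 3 SD, cut at about 25% in these data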;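 further: inhibitors block binding of the rhodamine activity-based probe so polarization drops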
PAFAH2 FP inh: inhibitors of human PAFAH2; recombinant PAFAH2, FP-rhodamine activity probe, fluorescence polarization; inhibition, % at 3.39 µM; hit rate 0.99% among 340,000; Q99487; AID 492956;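 active means inhibition above the mean over all tested compounds plus 3 SD, cut at about 30% in these data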;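 further: inhibitors block probe labeling of enzyme so polarization drops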
PAFAH1B3 inh: PAFAH1B3 (human) inhibition | recombinant PAFAH1B3, FP-rhodamine probe, fluorescence polarization | AID 492972 | Q15102 | inhibition, % at 3.39 µM | hit rate 0.28% among 340,000;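 active means inhibition above the screen-wide average of all tested compounds plus 3 SD, cut at about 25% in these data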
Target sequence (Q15102 whole entry, looked up): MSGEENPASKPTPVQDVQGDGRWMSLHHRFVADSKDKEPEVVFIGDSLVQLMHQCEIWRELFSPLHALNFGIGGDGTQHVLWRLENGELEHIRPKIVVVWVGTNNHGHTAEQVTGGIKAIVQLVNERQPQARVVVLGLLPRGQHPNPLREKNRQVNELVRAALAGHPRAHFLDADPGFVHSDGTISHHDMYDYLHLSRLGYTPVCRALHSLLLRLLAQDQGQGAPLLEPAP
BSA TAMRA ctr: BSA probe counter-screen for TCR-CD3 inhibitors. shares compounds with TCR-CD3 inh. TAMRA-labeled BSA probe fluorescence counterscreen. inhibition, % at 9.4 µM. hit rate 10% among 1,200. AID 652035; in the data active means inhibition above about 23%
TCR-CD3 conf: TCR-CD3 interaction inhibition, confirmation. shares compounds with TCR-CD3 inh. TAMRA-labeled TCR probe fluorescence binding assay. inhibition, % at 9.4 µM. hit rate 48% among 1,200
Each line names hits and unclear results; the compound was inactive in the other large screens (follow-up assays come after a bar, where shown). Unless noted, no stated cut-off is given here; in the data, active means inhibition above about 19%; inactive means the rest.

Cc1cc(C)c(-c2cc(NC(=O)COC(=O)c3ccc(NC(=O)CC#N)cc3)n(-c3ccccc3)n2)cc1C	TCR-CD3 inh 61 | BSA TAMRA ctr inactive | TCR-CD3 conf 43
Cc1cccc(NC(=S)NNC(=O)c2ccc(O)cc2O)c1C	TCR-CD3 inh 52.1 | BSA TAMRA ctr inactive | TCR-CD3 conf 37.4
Cc1cccc(NC(=O)NNC(=O)c2cc3ccccc3cc2O)c1C	TCR-CD3 inh 24.4, pPAFAH FP inh 33.8 | BSA TAMRA ctr inactive | TCR-CD3 conf 20.1
O=C(Nc1ccc(F)c(Cl)c1)NC1CC1	none
O=C(N/N=C\c1c(O)ccc2ccccc12)c1ccc(O)cc1	TCR-CD3 inh 28, pPAFAH FP inh 26, PAFAH1B3 inh 41 | BSA TAMRA ctr inactive | TCR-CD3 conf 21
COc1ccc(NC(=O)CC2Nc3ccccc3NC2=O)c([N+](=O)[O-])c1 (stereo unspecified)	none
Cc1cc2nc3ccc(N(C)C)cc3nc2cc1N	PAFAH1B2 FP inh 31, TCR-CD3 inh 93, pPAFAH FP inh 32, PAFAH2 FP inh 46, PAFAH1B3 inh 32 | BSA TAMRA ctr 48 | TCR-CD3 conf 72
O=C(NCC(=O)N(CC1CCCO1)C(C(=O)NC1CCCCC1)c1ccccc1)c1cccs1 (stereo unspecified)	TCR-CD3 inh 29 | BSA TAMRA ctr inactive | TCR-CD3 conf inactive
Cc1cc(/C=N/NC(N)=S)c(O)c(/C=N/NC(N)=S)c1	TCR-CD3 inh 25.1 | BSA TAMRA ctr inactive | TCR-CD3 conf inactive
O=C(CCC(=O)N/N=C/c1cc(Cl)cc(Cl)c1O)NCc1ccccc1	TCR-CD3 inh 21 | BSA TAMRA ctr inactive | TCR-CD3 conf 23
O=C1CCC(=O)N1c1ccc(-c2nc3sc4c(c3c(=O)o2)CCC4)cc1	none
COc1cccc(NC(=O)C2C3CC4OC(=O)C2C4C3)c1 (stereo unspecified)	none
COC(=O)CCN(C(=O)c1ccc(N2CCCCC2)c([N+](=O)[O-])c1)c1ccccn1	TCR-CD3 inh 77 | BSA TAMRA ctr inactive | TCR-CD3 conf inactive
Cc1[nH]c2ccc(C(=O)NCCCN(C)C3CCCCC3)cc2c1C	none
CC(=O)c1ccc(OC2(C)CCN(Cc3cc4ccccc4[nH]3)C2)cc1 (stereo unspecified)	TCR-CD3 inh 31 (no result: PAFAH1B2 FP inh, pPAFAH FP inh, PAFAH2 FP inh, PAFAH1B3 inh) | BSA TAMRA ctr inactive | TCR-CD3 conf inactive
C#CCOCCOCCOCCNc1nc(N2CCOCC2)nc(N2CCN(C(=O)[C@H](Cc3ccc(O)cc3)n3cc([C@@H](N)C(C)CC)nn3)CC2)n1 (stereo partly specified)	TCR-CD3 inh 19.6 | BSA TAMRA ctr inactive | TCR-CD3 conf inactive
O=C1NC(=O)C2(N1)C(=O)c1cccc3cccc2c13 (stereo unspecified)	TCR-CD3 inh 60.8 (no result: PAFAH1B2 FP inh, pPAFAH FP inh, PAFAH2 FP inh, PAFAH1B3 inh) | BSA TAMRA ctr 37.2 | TCR-CD3 conf 31.1
CNc1cncc(-c2ccc(C)cc2)n1	none (no result: PAFAH1B2 FP inh, pPAFAH FP inh, PAFAH2 FP inh, PAFAH1B3 inh)
COc1ccc(C2C(C#N)=C(N)OC3=C2C(=O)CCC3)cc1Cn1nc(C)c([N+](=O)[O-])c1C (stereo unspecified)	TCR-CD3 inh 42 | BSA TAMRA ctr inactive | TCR-CD3 conf inactive
O=C(N/N=C/c1c(O)ccc2ccccc12)c1ccc[n+](CCO)c1	TCR-CD3 inh 26 | BSA TAMRA ctr inactive | TCR-CD3 conf inactive
CCCCn1c(NC(=O)c2ccco2)c(S(=O)(=O)c2ccc(C)cc2)c2nc3ccccc3nc21	none (no result: pPAFAH FP inh)
COC1(OC)C(/C=C/c2ccc(Cl)cc2)C(C#N)(C#N)C1(OC)OC (stereo unspecified)	TCR-CD3 inh 21 | BSA TAMRA ctr inactive | TCR-CD3 conf inactive
Cc1ccc2nc(-c3cccc(Br)c3)c(Cc3cccc(Cl)c3)n2c1	none (no result: PAFAH1B2 FP inh, pPAFAH FP inh, PAFAH2 FP inh, PAFAH1B3 inh)
O=C(CCn1c(=O)[nH]c2ccccc2c1=O)N1CCN(c2ccc(Cl)cc2)CC1	none
CC(=O)Oc1cc(C(=O)OCC(=O)N2CCc3ccccc3C2)cc(OC(C)=O)c1OC(C)=O	TCR-CD3 inh 45.1, pPAFAH FP inh 33.2, PAFAH2 FP inh 36.0 | BSA TAMRA ctr inactive | TCR-CD3 conf inactive
O=C1CSC(c2cccc(O)c2)N1Cc1ccccc1 (stereo unspecified)	none
Cn1c(NCCO)nc2c1c(=O)n(Cc1cccc(Cl)c1)c(=O)n2C	none
Cc1ccccc1SCC(=O)NNC(=O)c1ccccc1O	TCR-CD3 inh 21 | BSA TAMRA ctr inactive | TCR-CD3 conf 20
O=C(O)c1ccc(NC2=C/C(=N/S(=O)(=O)c3cccs3)c3ccccc3C2=O)cc1	none (no result: PAFAH1B2 FP inh, pPAFAH FP inh, PAFAH2 FP inh, PAFAH1B3 inh)
CCOC(=O)C1=C(CC)Nc2ccccc2N=C1NC(=O)Nc1ccc(Cl)c(Cl)c1	TCR-CD3 inh 78.8 | BSA TAMRA ctr inactive | TCR-CD3 conf 53.6
Nc1nc2c(s1)CCc1ccccc1-2	none
CC(OC(=O)c1ccc(NC(=O)CC#N)cc1)C(=O)NC(=O)NC1CCCCC1 (stereo unspecified)	TCR-CD3 inh 20 | BSA TAMRA ctr inactive | TCR-CD3 conf inactive
O=C(NCC(=O)N(c1ccccc1F)C(C(=O)NC1CCCC1)c1ccncc1)c1ccco1 (stereo unspecified)	none
COc1ccc(S(=O)(=O)N2CCC(C(=O)N[C@@H](C)C(=O)NCc3cccnc3)CC2)cc1	none (no result: PAFAH1B2 FP inh, pPAFAH FP inh, PAFAH2 FP inh, PAFAH1B3 inh)
CCC(=O)NNC(=O)c1c(O)c2ccccc2[nH]c1=O	TCR-CD3 inh 32.8 | BSA TAMRA ctr inactive | TCR-CD3 conf 24.3
